The whole screen tested about 10,000 compounds, of which about 5,600 (56%) were called active. The set was probably picked from earlier hits. Only a sample is shown. A number with no mark means an inactive call. Cut-off read from the data, not from the text of the source: active = inhibition above about 40%; inactive = the rest.
Molecular target: Protein Mdm4 (Homo sapiens) + E3 ubiquitin-protein ligase Mdm2 (Homo sapiens) (UniProt O15151+Q00987)
Assay: Mdm2-MdmX complex disruptors, retested hits, confirmation, luminescence, single concentration (AID 489028)
Conditions: Mdm2-MdmX binding, luminescent assay; at 8 µM; active compounds read high

Protein Mdm4 (Homo sapiens) + E3 ubiquitin-protein ligase Mdm2 (Homo sapiens), sequence (O15151 whole entry, looked up): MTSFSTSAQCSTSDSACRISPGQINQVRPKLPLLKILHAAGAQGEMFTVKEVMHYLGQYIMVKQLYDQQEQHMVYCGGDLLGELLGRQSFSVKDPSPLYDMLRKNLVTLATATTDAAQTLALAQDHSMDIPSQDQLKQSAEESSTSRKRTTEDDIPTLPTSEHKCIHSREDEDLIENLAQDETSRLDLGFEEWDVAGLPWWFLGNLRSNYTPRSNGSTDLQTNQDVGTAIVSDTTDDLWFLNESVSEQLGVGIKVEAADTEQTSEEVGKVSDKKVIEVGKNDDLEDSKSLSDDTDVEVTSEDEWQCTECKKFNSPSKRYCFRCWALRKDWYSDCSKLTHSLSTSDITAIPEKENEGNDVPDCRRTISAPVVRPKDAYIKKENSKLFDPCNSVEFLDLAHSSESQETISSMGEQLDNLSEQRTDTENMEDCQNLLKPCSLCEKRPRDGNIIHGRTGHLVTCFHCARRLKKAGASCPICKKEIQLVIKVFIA
Protein Mdm4 (Homo sapiens) + E3 ubiquitin-protein ligase Mdm2 (Homo sapiens), sequence (Q00987 whole entry, looked up): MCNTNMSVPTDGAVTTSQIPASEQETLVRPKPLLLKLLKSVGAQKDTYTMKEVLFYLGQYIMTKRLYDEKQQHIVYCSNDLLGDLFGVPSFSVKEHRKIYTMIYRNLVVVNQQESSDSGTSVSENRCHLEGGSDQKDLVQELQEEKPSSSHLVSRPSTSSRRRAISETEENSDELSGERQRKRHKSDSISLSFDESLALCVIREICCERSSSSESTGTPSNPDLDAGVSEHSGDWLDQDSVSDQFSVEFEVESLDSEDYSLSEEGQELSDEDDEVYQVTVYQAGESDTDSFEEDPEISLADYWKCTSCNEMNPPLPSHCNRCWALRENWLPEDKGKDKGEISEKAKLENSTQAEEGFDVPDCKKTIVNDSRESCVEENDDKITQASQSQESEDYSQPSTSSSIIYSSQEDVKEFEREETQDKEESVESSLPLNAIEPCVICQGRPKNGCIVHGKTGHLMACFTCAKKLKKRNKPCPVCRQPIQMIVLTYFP

**Q.** Which inhibition does the source give for C=CCn1c(C)cc(C2=NNC(=NCC)SC2)c1C here?
**A.** 98.1% (active)

**Q.** How did the inhibition turn out when CC(NC(=O)c1ccc(N2CCNCC2)c([N+](=O)[O-])c1)C12CC3CC(CC(C3)C1)C2 (stereo not given) was run?
**A.** 73% (active)

**Q.** How did the inhibition turn out when COc1ccc(-c2cc(C(=O)N(C)CC(=O)Nc3ccccc3Cl)c3ccccc3n2)cc1OC was run?
**A.** 49.2% (active)

**Q.** How did the inhibition turn out when COc1cccc(NC(=O)[C@H](Cc2c[nH]c3ccccc23)NC(=O)[C@@H]2Cc3ccccc3CN2)c1 was run?
**A.** 76% (active)

**Q.** Cc1ccc(NC(=S)NC(NC(=O)Cc2cccc3ccccc23)C(Cl)(Cl)Cl)cc1 (stereo not given) was tested. Which inhibition did it give?
**A.** 11.2%

**Q.** With Cn1c(=O)n(C)c2cc(C(=O)Nc3ccc(Br)cc3)ccc21 as the molecule, how does the inhibition read?
**A.** 35.1%

**Q.** For O=C(Nc1ccc2ccccc2c1)Nc1ccc2snnc2c1, which inhibition is on record?
**A.** 47.5% (active)

**Q.** For CCN(CC)S(=O)(=O)c1ccc(NC(=O)c2cccnc2Cl)c(NC(=O)c2cccnc2Cl)c1, which inhibition is on record?
**A.** 95.8% (active)

**Q.** For COC(=O)Cc1[nH]n(-c2nc3ccccc3s2)c(=O)c1C(C)=Nc1ccc(OC)cc1, which inhibition is on record?
**A.** 89.3% (active)

**Q.** COc1cccc(-c2sc3ccc(OC)cc3c2-c2ccc(OCCN3CCCCC3)cc2)c1 was tested. Which inhibition did it give?
**A.** 49.5% (active)

**Q.** Which inhibition does the source give for COc1ccc(C(=O)/C=C/Nc2ccccn2)cc1 here?
**A.** 25.4%

**Q.** For Cc1nc2ccccc2nc1N/N=C/c1ccc(O)cc1O, which inhibition is on record?
**A.** 61.6% (active)

**Q.** Which inhibition does the source give for CCCCNc1c(-c2cccc(Sc3ccc(OC)cc3)c2)nc2ccccn12 here?
**A.** -9.4%

**Q.** How did the inhibition turn out when CCOC(=O)C1=C(NC(=S)NC(=O)c2ccccc2)c2ccccc2CC1(C)C was run?
**A.** 28.8%

**Q.** With O=C(CCCCCn1c(=S)[nH]c2cc3c(cc2c1=O)OCO3)N1CCN(c2ccc(F)cc2)CC1 as the molecule, how does the inhibition read?
**A.** 36.2%

**Q.** Which inhibition does the source give for C=CCC[C@@H](Cc1ccc(F)cc1)C(=O)OC[C@H](Cc1c[nH]c2ccccc12)NC(=O)[C@@H](CC=C)CC(=O)N(CCO)Cc1ccccc1 here?
**A.** 21.8%

**Q.** How did the inhibition turn out when N#Cc1ccc(C(=O)Nc2nc(-c3cccs3)c(C(=O)C(F)(F)F)s2)cc1 was run?
**A.** 86.9% (active)

**Q.** For Cc1cc(C(=O)COC(=O)CNC(=O)c2ccc(F)cc2)c(C)n1Cc1ccco1, which inhibition is on record?
**A.** 72.7% (active)

**Q.** Which inhibition does the source give for Cc1ccccc1NC(=O)CSc1nc2ccc(Nc3nc(N4CCOCC4)nc(N4CCOCC4)n3)cc2s1 here?
**A.** 35.7%

**Q.** With C#CCOCCOCCOCCNc1nc(N2CCN(C(=O)CCCCCCCCCCNC(=O)[C@H](CCCCN)n3cc(C)nn3)CC2)nc(N2CCN(C(=O)CCCCCCCCCCNC(=O)[C@H](CO)n3cc(CCCSC)nn3)CC2)n1 as the molecule, how does the inhibition read?
**A.** 14%

**Q.** How did the inhibition turn out when CC(C)Oc1c(Br)cc(Br)cc1/C=N/NC(N)=S was run?
**A.** 15.2%

**Q.** How did the inhibition turn out when COc1cc([N+](=O)[O-])ccc1NC(=O)COC(=O)CCOc1ccc(C)cc1 was run?
**A.** 21.9%

**Q.** COc1ccc(CN(C)C(=O)c2cc(-c3ccc(C)cc3C)nc3ccccc23)c(OC)c1OC was tested. Which inhibition did it give?
**A.** 60.2% (active)

**Q.** For CCOC(=O)CC1C(=O)NCCN1c1nc2c(C)cccn2c(=O)c1/C=C1\SC(=S)N(C(C)CC)C1=O (stereo not given), which inhibition is on record?
**A.** 61.7% (active)

**Q.** With COc1cccc2sc(N(CCCN(C)C)C(=O)CCS(=O)(=O)c3ccccc3)nc12 as the molecule, how does the inhibition read?
**A.** 48% (active)
